# ± gives the standard deviation of the averaged measurements. Targets with the largest changes are over-represented here; the source holds about 5,400 in all.
# Compound: Nc1nc2c(ncn2[C@@H]2O[C@H](COP(=O)(O)OP(=O)(O)OP(=O)(O)O)[C@@H](O)[C@H]2O)c(=O)[nH]1 [guanosine triphosphate]
# Assay: NP40-soluble protein abundance relative to vehicle (solubility fold change) (ratio); higher = more soluble protein in presence of GTP
# Conditions: concentration: 6mM
# How it was run: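 Jurkat crude lysate (Dounce-homogenised) was treated with eight concentrations from 0.1 to 10 mM for 10 min at room temperature, then 3 min at 37 °C. It was solubilised with 0.8% NP40 and benzonase (60 min, 4 °C) and ultracentrifuged, and the supernatant was TMT-labelled for LC-MS/MS. Intensities were vsn-normalised, and the value is the fold change against the NP40-processed vehicle per replicate, from three independent experiments.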
# Chain of UniProt O00418 (O00418 whole entry): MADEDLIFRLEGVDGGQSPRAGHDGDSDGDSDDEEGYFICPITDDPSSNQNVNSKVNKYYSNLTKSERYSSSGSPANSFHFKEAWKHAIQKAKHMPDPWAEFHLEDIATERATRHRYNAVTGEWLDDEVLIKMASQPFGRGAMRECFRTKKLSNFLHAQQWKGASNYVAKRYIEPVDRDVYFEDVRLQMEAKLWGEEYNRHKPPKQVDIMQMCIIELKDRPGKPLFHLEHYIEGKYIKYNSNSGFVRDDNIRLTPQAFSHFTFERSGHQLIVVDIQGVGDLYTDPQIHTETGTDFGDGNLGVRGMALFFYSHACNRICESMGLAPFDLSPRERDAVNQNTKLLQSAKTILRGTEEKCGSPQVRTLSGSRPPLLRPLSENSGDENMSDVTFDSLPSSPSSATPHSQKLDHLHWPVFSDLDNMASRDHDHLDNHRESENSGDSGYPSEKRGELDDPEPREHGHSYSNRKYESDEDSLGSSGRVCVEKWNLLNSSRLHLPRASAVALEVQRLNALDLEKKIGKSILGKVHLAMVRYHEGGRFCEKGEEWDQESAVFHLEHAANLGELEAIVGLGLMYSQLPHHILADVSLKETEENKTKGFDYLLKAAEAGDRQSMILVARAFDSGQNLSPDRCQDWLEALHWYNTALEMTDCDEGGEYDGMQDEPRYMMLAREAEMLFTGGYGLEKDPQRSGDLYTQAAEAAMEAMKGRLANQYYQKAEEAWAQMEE
# Chain of UniProt P09564 (P09564 whole entry): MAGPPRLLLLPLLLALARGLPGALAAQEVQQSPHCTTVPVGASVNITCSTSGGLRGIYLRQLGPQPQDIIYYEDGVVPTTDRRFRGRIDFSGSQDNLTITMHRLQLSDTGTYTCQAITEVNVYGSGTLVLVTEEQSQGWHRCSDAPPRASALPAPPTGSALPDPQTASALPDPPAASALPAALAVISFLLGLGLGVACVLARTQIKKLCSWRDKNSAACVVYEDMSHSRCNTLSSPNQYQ
# Chain of UniProt P49840 (P49840 whole entry, looked up): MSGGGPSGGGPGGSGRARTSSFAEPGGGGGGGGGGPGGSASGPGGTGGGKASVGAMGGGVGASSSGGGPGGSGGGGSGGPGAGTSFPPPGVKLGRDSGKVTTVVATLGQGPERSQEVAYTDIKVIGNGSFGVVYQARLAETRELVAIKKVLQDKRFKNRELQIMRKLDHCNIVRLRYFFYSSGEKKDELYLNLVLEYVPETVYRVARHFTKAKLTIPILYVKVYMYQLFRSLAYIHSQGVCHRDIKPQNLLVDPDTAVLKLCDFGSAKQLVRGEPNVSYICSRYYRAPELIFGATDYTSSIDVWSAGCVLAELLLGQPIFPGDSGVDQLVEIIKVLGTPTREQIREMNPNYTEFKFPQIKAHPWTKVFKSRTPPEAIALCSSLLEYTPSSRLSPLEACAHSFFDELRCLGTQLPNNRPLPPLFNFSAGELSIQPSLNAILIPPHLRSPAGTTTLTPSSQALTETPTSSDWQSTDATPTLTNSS
# Chain of UniProt P14550 (P14550 whole entry): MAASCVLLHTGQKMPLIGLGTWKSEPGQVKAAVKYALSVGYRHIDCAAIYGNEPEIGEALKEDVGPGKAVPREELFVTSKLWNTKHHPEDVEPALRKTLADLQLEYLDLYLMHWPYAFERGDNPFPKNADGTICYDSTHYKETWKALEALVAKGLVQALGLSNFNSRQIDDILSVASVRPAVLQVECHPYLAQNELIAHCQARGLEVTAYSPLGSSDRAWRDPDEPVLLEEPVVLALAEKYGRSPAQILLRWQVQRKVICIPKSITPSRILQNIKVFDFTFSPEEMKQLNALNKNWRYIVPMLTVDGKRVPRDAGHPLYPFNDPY
# Chain of UniProt O75582 (O75582 whole entry, looked up, one chain of several): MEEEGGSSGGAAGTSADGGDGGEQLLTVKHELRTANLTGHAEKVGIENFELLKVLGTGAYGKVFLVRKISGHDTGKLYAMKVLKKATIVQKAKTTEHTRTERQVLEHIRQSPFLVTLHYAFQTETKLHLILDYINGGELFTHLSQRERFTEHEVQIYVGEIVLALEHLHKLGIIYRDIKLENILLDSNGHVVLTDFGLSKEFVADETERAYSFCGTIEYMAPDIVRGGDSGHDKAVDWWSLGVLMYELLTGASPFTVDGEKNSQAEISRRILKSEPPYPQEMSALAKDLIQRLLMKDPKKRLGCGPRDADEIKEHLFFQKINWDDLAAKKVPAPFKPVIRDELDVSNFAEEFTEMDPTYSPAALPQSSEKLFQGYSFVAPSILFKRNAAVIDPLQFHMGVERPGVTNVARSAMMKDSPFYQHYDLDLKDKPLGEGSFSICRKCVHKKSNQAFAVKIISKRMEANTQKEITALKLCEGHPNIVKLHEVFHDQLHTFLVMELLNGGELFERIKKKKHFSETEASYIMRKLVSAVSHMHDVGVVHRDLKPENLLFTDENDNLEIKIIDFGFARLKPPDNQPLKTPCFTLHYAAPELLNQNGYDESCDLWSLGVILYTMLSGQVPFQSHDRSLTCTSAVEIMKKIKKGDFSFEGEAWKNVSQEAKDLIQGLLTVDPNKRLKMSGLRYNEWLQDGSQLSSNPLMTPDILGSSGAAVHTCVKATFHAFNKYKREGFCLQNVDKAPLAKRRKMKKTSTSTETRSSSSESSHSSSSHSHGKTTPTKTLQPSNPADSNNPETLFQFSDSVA
# Chain of UniProt O60287 (O60287 whole entry): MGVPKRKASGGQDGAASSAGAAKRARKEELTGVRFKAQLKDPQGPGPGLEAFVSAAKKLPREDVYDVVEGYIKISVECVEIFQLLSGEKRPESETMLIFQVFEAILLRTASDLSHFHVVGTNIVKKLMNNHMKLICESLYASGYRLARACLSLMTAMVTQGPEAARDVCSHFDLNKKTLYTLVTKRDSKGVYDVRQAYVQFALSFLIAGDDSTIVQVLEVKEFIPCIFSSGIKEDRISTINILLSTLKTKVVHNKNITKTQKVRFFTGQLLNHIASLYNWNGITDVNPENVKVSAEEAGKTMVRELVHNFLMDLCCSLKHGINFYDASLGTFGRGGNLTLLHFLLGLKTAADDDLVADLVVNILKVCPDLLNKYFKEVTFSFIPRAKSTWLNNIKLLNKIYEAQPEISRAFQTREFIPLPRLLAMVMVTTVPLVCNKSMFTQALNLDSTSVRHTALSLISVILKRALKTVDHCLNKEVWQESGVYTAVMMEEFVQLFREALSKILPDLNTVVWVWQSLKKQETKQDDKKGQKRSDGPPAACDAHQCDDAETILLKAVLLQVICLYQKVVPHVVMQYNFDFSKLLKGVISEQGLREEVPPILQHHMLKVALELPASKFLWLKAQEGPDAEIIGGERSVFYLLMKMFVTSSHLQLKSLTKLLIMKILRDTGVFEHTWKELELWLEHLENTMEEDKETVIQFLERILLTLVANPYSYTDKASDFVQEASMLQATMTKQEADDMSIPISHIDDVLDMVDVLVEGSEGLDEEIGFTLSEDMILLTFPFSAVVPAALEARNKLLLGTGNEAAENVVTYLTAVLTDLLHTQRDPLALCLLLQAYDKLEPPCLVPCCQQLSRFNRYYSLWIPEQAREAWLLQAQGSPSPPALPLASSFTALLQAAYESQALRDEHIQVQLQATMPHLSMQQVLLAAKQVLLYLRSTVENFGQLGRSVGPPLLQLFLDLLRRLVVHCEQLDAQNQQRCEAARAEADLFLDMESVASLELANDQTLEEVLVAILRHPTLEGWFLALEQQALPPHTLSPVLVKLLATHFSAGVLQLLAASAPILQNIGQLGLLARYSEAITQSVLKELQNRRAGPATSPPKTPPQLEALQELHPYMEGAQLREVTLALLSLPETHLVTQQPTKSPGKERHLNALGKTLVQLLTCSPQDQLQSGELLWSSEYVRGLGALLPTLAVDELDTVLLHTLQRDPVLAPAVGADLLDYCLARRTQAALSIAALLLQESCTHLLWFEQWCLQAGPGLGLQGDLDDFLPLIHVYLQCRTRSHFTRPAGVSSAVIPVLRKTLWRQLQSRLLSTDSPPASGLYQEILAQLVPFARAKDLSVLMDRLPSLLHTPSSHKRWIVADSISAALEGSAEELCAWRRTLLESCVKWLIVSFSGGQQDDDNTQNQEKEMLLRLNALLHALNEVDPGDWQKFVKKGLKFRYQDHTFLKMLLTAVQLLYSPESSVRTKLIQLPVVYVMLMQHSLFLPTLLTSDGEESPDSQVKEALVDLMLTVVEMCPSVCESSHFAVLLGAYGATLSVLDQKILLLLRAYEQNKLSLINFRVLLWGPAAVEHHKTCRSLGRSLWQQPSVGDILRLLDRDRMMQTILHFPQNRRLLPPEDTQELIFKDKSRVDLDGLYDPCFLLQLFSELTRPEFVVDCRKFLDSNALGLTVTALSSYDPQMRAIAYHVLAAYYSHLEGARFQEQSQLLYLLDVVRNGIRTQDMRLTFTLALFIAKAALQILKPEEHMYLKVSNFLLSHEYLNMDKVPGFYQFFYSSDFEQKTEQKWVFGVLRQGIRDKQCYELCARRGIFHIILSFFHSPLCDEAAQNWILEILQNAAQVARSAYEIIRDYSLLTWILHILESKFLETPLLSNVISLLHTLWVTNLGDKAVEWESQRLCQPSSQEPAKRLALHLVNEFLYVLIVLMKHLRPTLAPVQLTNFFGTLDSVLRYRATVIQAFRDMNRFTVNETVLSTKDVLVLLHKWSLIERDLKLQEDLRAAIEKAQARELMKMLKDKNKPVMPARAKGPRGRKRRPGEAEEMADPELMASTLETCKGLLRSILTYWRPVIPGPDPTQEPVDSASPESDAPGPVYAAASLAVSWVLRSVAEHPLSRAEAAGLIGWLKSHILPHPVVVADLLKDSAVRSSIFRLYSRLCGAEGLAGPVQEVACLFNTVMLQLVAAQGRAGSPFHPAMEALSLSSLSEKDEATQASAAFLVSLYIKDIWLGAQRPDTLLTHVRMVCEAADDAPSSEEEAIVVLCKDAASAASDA
# Chain of UniProt O14925 (O14925 whole entry): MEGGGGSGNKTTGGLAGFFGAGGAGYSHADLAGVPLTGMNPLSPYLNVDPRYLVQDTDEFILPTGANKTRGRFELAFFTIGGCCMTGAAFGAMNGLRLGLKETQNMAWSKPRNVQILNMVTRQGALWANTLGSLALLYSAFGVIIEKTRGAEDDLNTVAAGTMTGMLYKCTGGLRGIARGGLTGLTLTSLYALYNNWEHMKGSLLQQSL
row,Target,NP40-soluble protein abundance
1,P15531-2|P22392-2|Q32Q12 (UniProt Q32Q12+P22392+P15531),0.878 ± 0.04
2,UniProt P17096|P17096-2,1.69 ± 0.3
3,ARID1A (UniProt O14497),1.12 ± 0.12
4,ARPC1B (UniProt O15143),0.948 ± 0.04
5,CDC34 (UniProt P49427),1.12 ± 0.1
6,PPT1 (UniProt P50897),0.887 ± 0.11
7,AKR1A1 (UniProt P14550),0.849 ± 0.04
8,PSMB4 (UniProt P28070),1.03 ± 0.22
9,UniProt O95758-2|O95758-6|O95758|O95758-1|O95758-4|O95758-5|O95758-7,0.972 ± 0.05
10,UniProt O75170|O75170-2|O75170-3|O75170-4|O75170-5,0.992 ± 0.056
11,J3QQJ5|Q9Y2L5 (UniProt Q9Y2L5),0.989 ± 0.13
12,TIMM23 (UniProt O14925),0.877 ± 0.026
13,UniProt P30622|P30622-1,0.954 ± 0.069
14,UniProt P49840,0.925 ± 0.021
15,UniProt O00567,1.75 ± 0.12
16,UniProt O60861|O60861-1|O60861-4,0.929 ± 0.04
17,XPO1 (UniProt O14980),0.918 ± 0.033
18,UniProt P04150|P04150-10|P04150-2|P04150-3|P04150-5|P04150-6|P04150-7|P04150-8|P04150-9|P04150-11|P04150-12|P04150-13,0.999 ± 0.055
19,UniProt O75582|A0A0A0MQV2,0.965 ± 0.056
20,PPIF (UniProt P30405),0.868 ± 0.087

row,Target,NP40-soluble protein abundance
1,HMGN4 (UniProt O00479),2.26 ± 0.16
2,UniProt O15111,0.927 ± 0.061
3,DNAJC8 (UniProt O75937),1.14 ± 0.12
4,NUDT2 (UniProt P50583),1.24 ± 0.23
5,UniProt P49588|P49588-2,0.905 ± 0.041
6,FXR1 (UniProt P51114),2.02 ± 0.03
7,HIST1H1B (UniProt P16401),1.272 ± 0.012
8,UniProt P48634|P48634-2|P48634-3,1.52 ± 0.096
9,UniProt P09651|P09651-2,1.22 ± 0.089
10,NUP62 (UniProt P37198),1.06 ± 0.053
11,UniProt P38159|P38159-2,1.65 ± 0.1
12,URB1 (UniProt O60287),1.95 ± 0.13
13,RPL21 (UniProt P46778),0.856 ± 0.19
14,NUDT21 (UniProt O43809),2.04 ± 0.35
15,UniProt O43865,0.955 ± 0.029
16,SFPQ (UniProt P23246),1.85 ± 0.28
17,ZKSCAN1 (UniProt P17029),0.978 ± 0.026
18,UniProt P09564,0.977 ± 0.15
19,EEF2K (UniProt O00418),0.951 ± 0.052
